# Test results from PubChem BioAssay AID1159580 (chemical genetic matrix, 2015).
# “And” between values parts separate entries of the source, which are not always exact repeats. Identical values can stand only once. In all, about 5,500 compounds went through this assay and about 2,000 (36%) were called active. Roughly 18% stayed inconclusive and do not appear here. Some of the results follow. Unmarked numbers belong to inactive results. No stated cut-off is given here; in the data, active means normalized growth mostly below about 0.91 (no sharp cut-off); inconclusive means no clear call, values can overlap the other calls; inactive means mostly above about 0.92.
# Assay: chemical genetic growth profiling, strain panel (AID 1159580);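 further: tested at 20 µM; growth read once vehicle control cultures reached saturation at 30 °C; 1 = growth at the plate median or of vehicle wells; lower values mean less growth of the strain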
# Settings: S. cerevisiae deletion strains, growth OD
smiles,measurement,setting,value
CC(C)(O)CC[C@@H](O)[C@](C)(O)C1CC[C@@]2(O)C3=CC(=O)C4C[C@@H](O)[C@@H](O)C[C@]4(C)C3CC[C@]12C (stereo not given in full),normalized growth,"locus YAL013W, strain DEP1, hits give low values",1.04
same,normalized growth,"locus YAL021C, strain ccr4, hits give low values",0.991
same,normalized growth,"locus YAL026C, strain drs2, hits give low values",1
same,normalized growth,"locus YAL030W, strain snc1, hits give low values",0.999
same,normalized growth,"locus YBL061C, strain skt5, hits give low values",1
same,normalized growth,"locus YBR009C, strain hhf1, hits give low values",1.01
same,normalized growth,"locus YBR021W, strain FUR4, hits give low values",0.984
same,normalized growth,"locus YBR023C, strain chs3, hits give low values",0.996
same,normalized growth,"locus YBR171W, strain sec66, hits give low values",0.99
same,normalized growth,"locus YBR229C, strain ROT2, hits give low values",1
same,normalized growth,"locus YBR231C, strain swc5, hits give low values",0.993
same,normalized growth,"locus YBR279W, strain paf1, hits give low values",1.01
same,normalized growth,"locus YCL011C, strain gbp2, hits give low values",1.01
same,normalized growth,"locus YCL016C, strain dcc1, hits give low values",0.995
same,normalized growth,"locus YCL029C, strain bik1, hits give low values",1
same,normalized growth,"locus YCL061C, strain MRC1, hits give low values",1
same,normalized growth,"locus YCL069W, strain vba3, hits give low values",1.03
same,normalized growth,"locus YCR088W, strain abp1, hits give low values",0.999
same,normalized growth,"locus YDL005C, strain med2, hits give low values",0.994
same,normalized growth,"locus YDL035C, strain GPR1, hits give low values",1.03
same,normalized growth,"locus YDL040C, strain nat1, hits give low values",0.98
same,normalized growth,"locus YDL074C, strain BRE1, hits give low values",1.03
same,normalized growth,"locus YDL101C, strain DUN1, hits give low values",1.02
same,normalized growth,"locus YDL185W, strain tfp1, hits give low values",0.999
same,normalized growth,"locus YDL192W, strain arf1, hits give low values",1
same,normalized growth,"locus YDR001C, strain nth1, hits give low values",1
same,normalized growth,"locus YDR069C, strain doa4, hits give low values",1.01
same,normalized growth,"locus YDR101C, strain arx1, hits give low values",0.984
same,normalized growth,"locus YDR137W, strain rgp1, hits give low values",0.976
same,normalized growth,"locus YDR150W, strain NUM1, hits give low values",1.01
same,normalized growth,"locus YDR159W, strain sac3, hits give low values",0.99
same,normalized growth,"locus YDR162C, strain NBP2, hits give low values",1.03
same,normalized growth,"locus YDR195W, strain ref2",0.972
same,normalized growth,"locus YDR297W, strain sur2, hits give low values",1.01
same,normalized growth,"locus YDR318W, strain mcm21, hits give low values",1
same,normalized growth,"locus YDR334W, strain swr1, hits give low values",1
same,normalized growth,"locus YDR335W, strain msn5, hits give low values",1
same,normalized growth,"locus YDR388W, hits give low values",0.993
same,normalized growth,"locus YDR392W, strain spt3, hits give low values",0.976
same,normalized growth,"locus YDR502C, strain sam2, hits give low values",1
same,normalized growth,"locus YEL003W, strain gim4, hits give low values",1.01
same,normalized growth,"locus YEL037C, strain rad23, hits give low values",0.992
same,normalized growth,"locus YEL061C, strain CIN8 (second series), hits give low values",1
same,normalized growth,"locus YEL061C, strain CIN8, hits give low values",1
same,normalized growth,"locus YER015W, strain faa2, hits give low values",1
same,normalized growth,"locus YER016W, strain bim1, hits give low values",0.996
same,normalized growth,"locus YER110C, hits give low values",0.994
same,normalized growth,"locus YER111C, strain swi4, hits give low values",1.01
same,normalized growth,"locus YER155C, strain BEM2 (second series), hits give low values",0.996
same,normalized growth,"locus YER155C, strain BEM2, hits give low values",1
same,normalized growth,"locus YER167W, strain BCK2, hits give low values",1.02
same,normalized growth,"locus YFR010W, strain ubp6, hits give low values",1
same,normalized growth,"locus YGL078C, strain dbp3, hits give low values",1
same,normalized growth,"locus YGL086W, strain mad1, hits give low values",1
same,normalized growth,"locus YGL167C, strain pmr1, hits give low values",1
same,normalized growth,"locus YGL173C, strain kem1, hits give low values",1
same,normalized growth,"locus YGL227W, strain vid30, hits give low values",0.999
same,normalized growth,"locus YGL240W, strain doc1, hits give low values",0.98
same,normalized growth,"locus YGL248W, strain PDE1, hits give low values",1.01
same,normalized growth,"locus YGL253W, strain hxk2, hits give low values",1.01
same,normalized growth,"locus YGR078C, strain PAC10, hits give low values",1.03
same,normalized growth,"locus YGR135W, strain pre9, hits give low values",0.997
same,normalized growth,"locus YGR229C, strain SMI1, hits give low values",1.04
same,normalized growth,"locus YGR252W, strain gcn5, hits give low values",0.995
same,normalized growth,"locus YHR013C, strain ard1, hits give low values",0.995
same,normalized growth,"locus YHR027C, strain rpn1, hits give low values",0.997
same,normalized growth,"locus YHR030C, strain SLT2, hits give low values",1.01 and 1
same,normalized growth,"locus YHR079C, strain IRE1 (second series), hits give low values",1.02
same,normalized growth,"locus YHR079C, strain IRE1, hits give low values",0.988
same,normalized growth,"locus YHR094C, strain hxt1, hits give low values",0.995
same,normalized growth,"locus YHR129C, strain ARP1, hits give low values",1.01
same,normalized growth,"locus YHR142W, strain chs7, hits give low values",1.01
same,normalized growth,"locus YHR200W, strain rpn10, hits give low values",1.01
same,normalized growth,"locus YIL066C, strain RNR3, hits give low values",1.04
same,normalized growth,"locus YIL073C, strain SPO22, hits give low values",1.02
same,normalized growth,"locus YIL125W, strain kgd1, hits give low values",1
same,normalized growth,"locus YIR030C, strain dcg1, hits give low values",1
same,normalized growth,"locus YJL092W, strain hpr5, hits give low values",0.998
same,normalized growth,"locus YJL095W, strain BCK1 (second series), hits give low values",1
same,normalized growth,"locus YJL095W, strain BCK1, hits give low values",1.03 and 1.04
same,normalized growth,"locus YJL115W, strain asf1, hits give low values",1
same,normalized growth,"locus YJL129C, strain trk1, hits give low values",1.01
same,normalized growth,"locus YJL134W, strain LCB3, hits give low values",1.01
same,normalized growth,"locus YJL154C, strain vps35, hits give low values",0.994
same,normalized growth,"locus YJL164C, strain tpk1, hits give low values",1.01
same,normalized growth,"locus YJL166W, strain qcr8, hits give low values",1
same,normalized growth,"locus YJL168C, strain set2, hits give low values",1
same,normalized growth,"locus YJL187C, strain SWE1 (second series), hits give low values",1.02
same,normalized growth,"locus YJL187C, strain SWE1, hits give low values",1.02
same,normalized growth,"locus YJR043C, strain POL32, hits give low values",1.02
same,normalized growth,"locus YJR066W, strain TOR1, hits give low values",0.93
same,normalized growth,"locus YKL009W, strain mrt4, hits give low values",0.995
same,normalized growth,"locus YKL068W, hits give low values",0.993
same,normalized growth,"locus YKL085W, strain MDH1 (second series), hits give low values",1.01
same,normalized growth,"locus YKL085W, strain MDH1, hits give low values",1.01
same,normalized growth,"locus YKL160W, strain elf1, hits give low values",1
same,normalized growth,"locus YKR001C, strain vps1, hits give low values",0.985
same,normalized growth,"locus YKR026C, strain gcn3, hits give low values",0.989
same,normalized growth,"locus YKR091W, strain srl3, hits give low values",0.997
same,normalized growth,"locus YLL001W, strain dnm1, hits give low values",1
same,normalized growth,"locus YLL026W, hits give low values",0.994
same,normalized growth,"locus YLL041C, strain sdh2, hits give low values",0.994
same,normalized growth,"locus YLR027C, strain aat2, hits give low values",1.01
same,normalized growth,"locus YLR039C, strain RIC1, hits give low values",1.01
same,normalized growth,"locus YLR058C, strain SHM2, hits give low values",1.01
same,normalized growth,"locus YLR102C, strain apc9, hits give low values",0.992
same,normalized growth,"locus YLR113W, strain HOG1, hits give low values",1.02
same,normalized growth,"locus YLR221C, strain rsa3, hits give low values",0.996
same,normalized growth,"locus YLR258W, strain gsy2, hits give low values",0.998
same,normalized growth,"locus YLR262C, strain YPT6 (second series), hits give low values",1.16 [resistant] (active)
same,normalized growth,"locus YLR262C, strain YPT6, hits give low values",1.05
same,normalized growth,"locus YLR268W, strain sec22, hits give low values",1
same,normalized growth,"locus YLR320W, strain mms22, hits give low values",0.996
same,normalized growth,"locus YLR330W, strain CHS5, hits give low values",1.01
same,normalized growth,"locus YLR342W, strain FKS1 (second series), hits give low values",1.02
same,normalized growth,"locus YLR342W, strain FKS1, hits give low values",1.03
same,normalized growth,"locus YLR357W, strain rsc2, hits give low values",0.999
same,normalized growth,"locus YLR370C, strain arc18, hits give low values",0.991
same,normalized growth,"locus YLR371W, strain rom2, hits give low values",0.99
same,normalized growth,"locus YLR384C, strain iki3, hits give low values",0.985
same,normalized growth,"locus YLR418C, strain cdc73, hits give low values",0.99
same,normalized growth,"locus YML016C, strain PPZ1, hits give low values",1.01
same,normalized growth,"locus YML032C, strain rad52, hits give low values",0.998
same,normalized growth,"locus YML120C, strain ndi1, hits give low values",0.996
same,normalized growth,"locus YML124C, strain tub3, hits give low values",0.996
same,normalized growth,"locus YMR058W, strain fet3, hits give low values",1
same,normalized growth,"locus YMR078C, strain ctf18, hits give low values",1.01
same,normalized growth,"locus YMR125W, strain sto1, hits give low values",0.983
same,normalized growth,"locus YMR129W, hits give low values",0.998
same,normalized growth,"locus YMR205C, strain PFK2, hits give low values",1.04
same,normalized growth,"locus YMR223W, strain ubp8, hits give low values",0.998
same,normalized growth,"locus YMR231W, strain pep5, hits give low values",0.969
same,normalized growth,"locus YMR307W, strain GAS1, hits give low values",1.1
same,normalized growth,"locus YNL067W, strain RPL9B, hits give low values",1.02
same,normalized growth,"locus YNL071W, strain lat1, hits give low values",1
same,normalized growth,"locus YNL153C, strain GIM3, hits give low values",1.03
same,normalized growth,"locus YNL183C, strain NPR1, hits give low values",0.973
same,normalized growth,"locus YNL209W, strain ssb2, hits give low values",1.02
same,normalized growth,"locus YNL233W, strain BNI4, hits give low values",1.03
same,normalized growth,"locus YNL248C, strain rpa49, hits give low values",0.996
same,normalized growth,"locus YNL250W, strain rad50, hits give low values",1.01
same,normalized growth,"locus YNL271C, strain bni1, hits give low values",1
same,normalized growth,"locus YNL298W, strain CLA4, hits give low values",0.988
same,normalized growth,"locus YNL307C, strain MCK1, hits give low values",0.992
same,normalized growth,"locus YNL322C, strain KRE1 (second series), hits give low values",0.983
same,normalized growth,"locus YNR049C, strain mso1, hits give low values",0.991
same,normalized growth,"locus YNR052C, strain pop2, hits give low values",0.993
same,normalized growth,"locus YOL012C, strain htz1",0.787
same,normalized growth,"locus YOL147C, strain pex11, hits give low values",0.99
same,normalized growth,"locus YOR001W, strain rrp6, hits give low values",1.01
same,normalized growth,"locus YOR061W, strain CKA2, hits give low values",1.01
same,normalized growth,"locus YOR069W, strain VPS5, hits give low values",1
same,normalized growth,"locus YOR070C, strain gyp1, hits give low values",1
same,normalized growth,"locus YOR080W, strain dia2, hits give low values",0.996
same,normalized growth,"locus YOR083W, strain WHI5, hits give low values",1.01
same,normalized growth,"locus YOR106W, strain vam3, hits give low values",1.01
same,normalized growth,"locus YOR136W, strain idh2, hits give low values",1
same,normalized growth,"locus YOR144C, strain elg1, hits give low values",0.996
same,normalized growth,"locus YOR184W, strain ser1, hits give low values",1
same,normalized growth,"locus YOR231W, strain MKK1, hits give low values",0.978
same,normalized growth,"locus YOR265W, strain rbl2, hits give low values",1
same,normalized growth,"locus YOR270C, strain vph1, hits give low values",1.06
same,normalized growth,"locus YOR290C, strain snf2, hits give low values",0.995
same,normalized growth,"locus YOR316C, strain cot1, hits give low values",0.989
same,normalized growth,"locus YPL051W, strain arl3, hits give low values",1.01
same,normalized growth,"locus YPL055C, strain LGE1, hits give low values",1.04
same,normalized growth,"locus YPL078C, strain atp4, hits give low values",1.01
same,normalized growth,"locus YPL106C, strain sse1, hits give low values",1.01
same,normalized growth,"locus YPL240C, strain hsp82, hits give low values",0.995
same,normalized growth,"locus YPL256C, strain CLN2, hits give low values",0.996
same,normalized growth,"locus YPR119W, strain clb2, hits give low values",1
same,normalized growth,"locus YPR141C, strain kar3, hits give low values",0.998
same,normalized growth,"locus YPR163C, strain tif3, hits give low values",1
same,normalized growth,"locus YPR167C, strain met16, hits give low values",0.999
same,normalized growth,"strain wtn01, hits give low values",0.99
